esBAF inh – SWI/SNF esBAF complex inhibition; mouse ES cells, Bmi1-luciferase knock-in reporter, 24 h; 100% = twice the neutral-well signal; reporter increase, % at 12.5 µM; hit rate 2% among 350,000; AID 602393; in the data active = activation above about 40%; inconclusive = no clear call, values can overlap the other calls;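 note: 0% = median of the plate's neutral control wells and 100% = double that signal; a rise in the Bmi1 reporter signal indicates esBAF inhibition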
MITF act – MITF TRPM1 promoter activation in melanoma cells. AID 588334. SK-MEL-5 TRPM1-promoter luciferase, 24 h; % of positive control, neutral wells = 0. activation, % at 12.5 µM. hit rate 0.75% among 300,000;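 active = mean activation of at least 80% with every replicate also reaching 80%; inconclusive = mean reaches 80% but some replicate falls short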;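 note: 0% = neutral control wells and 100% = parthenolide positive control wells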
AHR activator – human AHR activation | P35869 | hit rate 2.5% among 320,000 | activation, % at 5 µM | AID 2796 | AHR-responsive luciferase reporter cells, luminescence; in the data active = activation above about 47%;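 note: 0% = vehicle wells and 100% = reference agonist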
Target sequence (P35869 whole entry, looked up): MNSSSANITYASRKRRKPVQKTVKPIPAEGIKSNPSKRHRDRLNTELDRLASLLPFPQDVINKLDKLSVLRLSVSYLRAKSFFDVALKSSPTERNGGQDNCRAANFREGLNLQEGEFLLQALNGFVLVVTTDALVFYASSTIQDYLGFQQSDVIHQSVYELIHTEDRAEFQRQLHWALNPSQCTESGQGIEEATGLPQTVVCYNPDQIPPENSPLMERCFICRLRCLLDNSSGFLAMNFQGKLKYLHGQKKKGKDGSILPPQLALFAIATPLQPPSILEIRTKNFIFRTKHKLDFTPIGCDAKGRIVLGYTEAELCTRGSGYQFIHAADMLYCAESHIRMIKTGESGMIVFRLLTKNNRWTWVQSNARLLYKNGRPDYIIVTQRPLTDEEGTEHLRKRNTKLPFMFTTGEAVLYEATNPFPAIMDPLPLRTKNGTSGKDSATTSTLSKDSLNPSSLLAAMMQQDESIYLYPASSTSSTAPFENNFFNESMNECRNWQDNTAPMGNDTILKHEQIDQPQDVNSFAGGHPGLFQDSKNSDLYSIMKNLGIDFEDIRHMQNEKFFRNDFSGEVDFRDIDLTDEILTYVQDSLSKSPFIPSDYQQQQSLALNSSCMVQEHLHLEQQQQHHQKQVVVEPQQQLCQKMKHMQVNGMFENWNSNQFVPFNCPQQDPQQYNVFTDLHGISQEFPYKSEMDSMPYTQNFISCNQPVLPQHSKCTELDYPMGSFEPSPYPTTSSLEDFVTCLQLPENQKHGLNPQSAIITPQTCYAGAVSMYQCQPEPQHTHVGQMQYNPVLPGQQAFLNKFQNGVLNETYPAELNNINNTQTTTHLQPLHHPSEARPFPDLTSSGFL
GAA850 FXN act – activators of GAA850 frataxin (FXN) promoter | HEK293 lucGAA850 FXN promoter luciferase reporter, 24 h; percent of 10 µM SAHA response | activation, % at 6 µM | hit rate 0.56% among 360,000;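 active = activation above the average of all compounds screened plus 3 SD, cutoff fixed separately per campaign, cut at about 7.5% in these data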;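 note: 0% = DMSO wells and 100% = 10 µM SAHA wells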
Wnt bcat act – activates Wnt/beta-catenin signaling in a reporter cell assay | activator, plate reader | activation, % at 9.35 µM | hit rate 1.2% among 300,000 | AID 743398; in the data active = activation above about 30%, passing the limit was not always enough; inconclusive = no clear call, values can overlap the other calls;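 note: 0% = neutral control wells and 100% = positive control wells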
Numbers without * were called inactive; u = inconclusive; x = not tested or not shown. A selection: hits, their analogues and other compounds. The true share with any hit is near 4.2%.

SMILES	esBAF inh	MITF act	AHR activator	GAA850 FXN act	Wnt bcat act
CCNC(=O)COc1ccc(-c2ccccc2)cc1	19	x	3	0	40*
CN1C[C@H]2[C@@H](c3ccccc31)[C@H](CO)N2Cc1ccccc1	-9	x	x	x	x
O=C(Nc1c(C(=O)Nc2cccc(F)c2)oc2ccccc12)c1ccc2c(c1)OCO2	10	16	5	3	x
C[C@H](CO)N1C[C@H](C)[C@H](CN(C)S(=O)(=O)c2ccc(C#N)cc2)Oc2ncc(/C=C/c3ccccc3)cc2C1=O	-1	x	x	x	x
COc1ccc(C(=O)Nc2ccc3c(c2)nc2n3CCSC2)cc1	33	x	-14	3	49*
COc1cc(NC(=S)NC(=O)CC(C)C)ccc1NC(=O)c1cc2ccccc2o1	1	-1	1	-1	-4
COc1ccc(/C=C/C(=O)Nc2cc(C)on2)cc1	x	73	23	7	21
C=CCn1cccc(C(=O)Nc2ccc(C)c(Cl)c2)c1=O	u	x	x	2	21
O=C(CCC1CCCN(C(=O)c2cc3ccccc3o2)C1)NCc1ccc(F)c(F)c1 (stereo not drawn)	56*	x	12	2	-1
Nc1ccc2c(c1)C(=O)C(=O)c1ccccc1-2	x	-106	-16	-15	x
O=C(Nc1ccc2c(c1)OCO2)c1cccs1	u	39	88*	5	x
COc1ccc(C(=O)N2C[C@H]3[C@@H](c4ccccc42)[C@@H](CO)N3Cc2ccc3c(c2)OCO3)cc1	0	x	x	x	x
Nn1c(-c2ccccc2)nc2cc(Cl)ccc2c1=O	-12	-16	52*	-1	-2
COCC(=O)NCCNc1nc2ccc(C)cc2cc1C	2	1	27	4	x
CCOC(=O)c1c(CN2CCCCC2)n(C)c2cc(Br)c(O)c(CN(C)C)c12	-5	6	-1	0	x
Cn1c(O)c(N=NC(=O)CNC(=O)c2ccccc2)c2ccccc21	5	3	3	-1	1
COCCNC(=O)C[C@@H]1CC[C@@H]2[C@@H](COc3ccc(NS(=O)(=O)c4ccc(Cl)cc4)cc3C(=O)N2C)O1	4	x	x	x	x
COc1ccc(CCNc2nc3ccccc3n3nnnc23)cc1OC	26	x	54*	4	11
CC(C)NC(=O)N(C)C[C@H]1Oc2cc(C#C[C@H](C)O)ccc2S(=O)(=O)N([C@@H](C)CO)C[C@H]1C	2	x	x	x	x
COc1ccc(NC(=O)Nc2ccc3c(c2)C(=O)N([C@@H](C)CO)C[C@@H](C)[C@@H](CN(C)C(=O)NC(C)C)O3)cc1	-4	x	x	x	x
O=C(C[C@H]1CC[C@H]2[C@@H](COC[C@@H](O)CN2Cc2nccs2)O1)NCc1ccccc1	-5	x	x	x	x
CCn1c(C)cc(/C=C2/SC(=O)N(C(C)C(=O)OC)C2=O)c1C (stereo not drawn)	30	u	-5	3	47*
CC(CC(=O)O)CC(=O)Nc1cc(C(F)(F)F)cc(C(F)(F)F)c1 (stereo not drawn)	x	x	-3	0	51*
Cc1cccc(N=C2N=C(N)c3ccccc32)c1	-6	x	0	0	x
COc1cccc(C=NNc2nc3ccccc3s2)c1OC	x	43	x	-1	51*
SMILES	esBAF inh	MITF act	AHR activator	GAA850 FXN act	Wnt bcat act
O=C(C[C@H]1C=C[C@@H](NC(=O)C2CCOCC2)[C@H](CO)O1)Nc1ccc(-c2ccccc2)cc1	-6	x	x	x	x
Cc1nnc(SCc2nc(N)nc(Nc3ccccc3)n2)s1	20	x	7	4	x
COc1ccccc1-c1cc(C(=O)N2CCOCC2)no1	u	105*	11	3	29
CCC(=O)Nc1nc(-c2ccccc2)nc(SC)c1C(C)=O	x	0	18	1	-1
COC(=O)N(C)C[C@@H]1OCc2ccccc2-c2c(n(C)c3ccccc23)C(=O)N([C@@H](C)CO)C[C@H]1C	1	x	x	x	x
CCOC(=O)c1cc(=O)n2c(nc3ccccc32)[nH]1	55*	28	25	1	16
Nc1nc(-c2cccs2)cs1	8	9	22	0	x
Cc1noc(C)c1NC(=O)N[C@@H]1CC[C@H](CC(=O)NCc2ccc(Cl)c(Cl)c2)O[C@H]1CO	-2	x	x	x	x
COc1ccc(NC(=O)CSc2ccccc2)c(OC)c1	56*	39	-1	6	x
Cc1cccc(NC(=O)CNC(=O)c2ccc3c(c2)OCO3)n1	1	-10	50*	1	2
Fc1ccc2c(Cl)c(-c3nnc(-c4cccs4)o3)sc2c1	-11	x	-1	2	44*
COCCn1c(/C=C/c2ccccc2)nc2ccccc21	37*	97*	6	2	13
Cc1ccc(S(=O)(=O)N(C)C[C@@H]2OCCCC[C@H](C)Oc3ccc(NC(=O)Nc4ccc(F)cc4)cc3C(=O)N([C@H](C)CO)C[C@@H]2C)cc1	3	x	x	x	x
C[C@@H]1CCCCO[C@@H](CN(C)Cc2ccc(C(=O)O)cc2)[C@H](C)CN([C@H](C)CO)C(=O)c2cc(NC(=O)Cc3ccccc3)ccc2O1	-6	x	x	x	x
O=C(Nc1nnc(SCc2ccc(F)cc2)s1)C1=COCCO1	48*	23	0	1	-4
O=C(C[C@@H]1C=C[C@H](NC(=O)CCN2CCCCC2)[C@@H](CO)O1)NCc1ccc(Cl)c(Cl)c1	-2	x	x	x	x
CCN(CC)C(=O)c1cc2c(=O)c3cc(Cl)ccc3oc2nc1C	45*	48	-1	5	22
Cn1c(=O)cc(OCCCC(=O)NCc2ccccn2)c2ccccc21	-7	x	1	3	14
CN(C)c1ccc(N=Nc2ccccc2Br)cc1	-31	9	53*	1	28
COc1ccc(CC(=O)N2CCN(c3ccccn3)CC2)cc1OC	4	2	3	2	x
COc1cccc(NC(=O)C[C@@H]2CC[C@H]3[C@H](COc4ccc(NC(=O)c5ccccc5F)cc4C(=O)N3C)O2)c1	2	x	x	x	x
COc1ccccc1-c1noc(-c2ccccc2C(=O)NCc2ccco2)n1	10	3	50*	0	1
COC(=O)c1ccc(N=NN2CCCCC2)cc1	x	89*	10	4	0
Cc1cc(CC(C)C)n(-c2nc3ccccc3c(=O)n2OCC(=O)N(C)C)n1	7	12	15	1	0
c1ccc(Nc2ccc3c4c(cccc24)CC3)cc1	0	x	6	0	-1
